Among the test systems are NCI-H23 lung; NCI-H226 lung; NCI-H322M lung; HOP-62 NSCLC; NCI-H460 lung; HOP-92 NSCLC; NCI-H522 lung; A549/ATCC NSCLC; 786-0 renal; COLO 205 colon; DU-145 prostate; K-562 leukemia; MALME-3M melanoma; MDA-MB-231 breast; RXF 393 renal; SF-268 CNS; SF-295 CNS; SF-539 CNS; UACC-257 melanoma; M14 melanoma.
Assay in all cases: NCI-60 one-dose screen, 48 h (100 = growth as untreated, 0 = no growth, -100 = all killed)
Holding throughout (details): 10 µM unless noted

About 83,000 compounds went through this panel and 20% of them were active in at least one assay; those are over-represented in the sample as a whole.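 The test compound was applied at a single concentration to cells in 96-well plates for 48 hours, and percent growth was recorded.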 A number with no mark means an inactive call. The source made the active and inactive calls. How the source made its calls: active means growth percent below 10; inactive means the rest.

Consider `COc1ccc(Nc2nccc(Nc3ccc4[nH]ncc4c3)n2)cc1`, for which the growth with NCI-H23 lung is 40.3%; with NCI-H226 lung, 28.1%; with NCI-H322M lung, 63.2%; with HOP-62 NSCLC, 49%; in the test with NCI-H460 lung, 24.9%; with HOP-92 NSCLC, -1.08% (active). Further, the growth in the test on NCI-H522 lung is 19.1%; with A549/ATCC NSCLC, 24%; in the test with 786-0 renal it was 43.5%; in the test on COLO 205 colon, 26.4%; in the test with DU-145 prostate, 32%; in the test with K-562 leukemia it was 4.96% (active). In addition, the growth with MALME-3M melanoma is 76.1%; in the test with MDA-MB-231 breast it was 48.6%; in the test with RXF 393 renal, 31.8%; in the test with SF-268 CNS, 47%; in the test on SF-295 CNS, 47.7%; with SF-539 CNS it was 68.8%. In addition, the results for the growth in the test with UACC-257 melanoma and with M14 melanoma were 46.2% and 33%, respectively.
For `CN1CCN(Cn2nc(-c3cc(Cl)cc(Cl)c3Cl)oc2=S)CC1`, the growth in the test with NCI-H23 lung was 90%; in the test on NCI-H226 lung, 96%; in the test with NCI-H322M lung, 101%; in the test on HOP-62 NSCLC, 93.9%; with NCI-H460 lung, 102%; in the test on HOP-92 NSCLC it was 119%. Further, the growth was 91.1% with NCI-H522 lung; 104% in the test on A549/ATCC NSCLC; 94.5% in the test with 786-0 renal; 110% with COLO 205 colon; 108% in the test with DU-145 prostate; 68.8% in the test with K-562 leukemia. The growth was 101% with MALME-3M melanoma; 94.4% in the test with MDA-MB-231 breast; 99.5% with RXF 393 renal; 109% in the test with SF-268 CNS; 87.7% in the test with SF-295 CNS; 106% in the test with SF-539 CNS. The growth is 77.8% in the test on UACC-257 melanoma and 107% in the test on M14 melanoma.
As for `CC(C)=CC(=O)C1C(=O)c2ccccc2C1=O`, the growth in the test on NCI-H23 lung is 96.4%; in the test on NCI-H226 lung it was 97.9%; in the test with NCI-H322M lung, 92.1%; in the test on HOP-62 NSCLC it was 102%; with NCI-H460 lung it was 102%; in the test with HOP-92 NSCLC, 88.5%. The growth is 87.2% in the test with NCI-H522 lung; 106% in the test on A549/ATCC NSCLC; 105% in the test with 786-0 renal; 115% with COLO 205 colon; 104% in the test on DU-145 prostate; 74.5% in the test on K-562 leukemia. Also, the growth in the test with MALME-3M melanoma is 83.6%; with MDA-MB-231 breast, 107%; in the test on RXF 393 renal, 104%; in the test with SF-268 CNS it was 101%; in the test on SF-295 CNS, 98.3%; in the test with SF-539 CNS, 104%. In addition, the growth with UACC-257 melanoma was 107%; in the test on M14 melanoma, 94%.
In the case of `COc1ccc(/C=N\NC(=O)c2ccc3nc(-c4ccc(Cl)cc4)[nH]c3c2)cc1`, the growth is 41.6% with NCI-H23 lung; 73.8% in the test with NCI-H226 lung; 55.9% in the test with NCI-H322M lung; 30.3% in the test with HOP-62 NSCLC; 5.91% (active) in the test on NCI-H460 lung; 36% in the test on HOP-92 NSCLC. Also, the growth is 82.6% in the test with NCI-H522 lung; 12% in the test on A549/ATCC NSCLC; 3.15% (active) with 786-0 renal; 22.9% with COLO 205 colon; 79.3% in the test with DU-145 prostate; 31.9% in the test on K-562 leukemia. In addition, the growth with MALME-3M melanoma is 6.53% (active); in the test on MDA-MB-231 breast it was 39.8%; in the test on RXF 393 renal, 43.8%; with SF-268 CNS, 19.9%; in the test with SF-295 CNS, -38.9% (active); in the test with SF-539 CNS, 42.6%. Further, the growth is 54.4% in the test with UACC-257 melanoma and 26.2% with M14 melanoma.
For the compound `CCN1C(=O)N(CC)C2C1NN=c1s/c(=C\c3ccccc3)c(=O)n12` (stereo not given), the growth with NCI-H23 lung is 25.6%; in the test on NCI-H226 lung it was 59.1%; in the test with NCI-H322M lung it was 42.6%; in the test on HOP-62 NSCLC, 38.2%; with NCI-H460 lung, 4.35% (active); in the test with HOP-92 NSCLC, 27.3%. Moreover, the growth was -8.72% (active) with NCI-H522 lung; 7.65% (active) in the test with A549/ATCC NSCLC; 25.1% in the test on 786-0 renal; -2.49% (active) in the test with COLO 205 colon; 5.47% (active) in the test on DU-145 prostate; 8.79% (active) in the test with K-562 leukemia. For the same compound, the growth in the test on MALME-3M melanoma is 41.1%; with MDA-MB-231 breast, 2.86% (active); in the test with RXF 393 renal it was 32%; in the test on SF-268 CNS, 54.8%; in the test with SF-295 CNS, 5.04% (active); with SF-539 CNS, -12.5% (active). In addition, the values for the growth with UACC-257 melanoma and in the test on M14 melanoma were 45.8% and 8.9% (active), respectively.
On to `N#C/C(Sc1nc2sc3c(c2c(=O)n1Cc1ccccc1)CCCC3)=C1/SC=C(c2ccc(Cl)cc2)N1c1ccccc1`, for which the growth is 86.6% in the test with NCI-H23 lung; 106% in the test on NCI-H226 lung; 84.5% in the test with NCI-H322M lung; 78.8% in the test with HOP-62 NSCLC; 90.6% with NCI-H460 lung; 68.6% with HOP-92 NSCLC. Further, the growth was 89.7% in the test on NCI-H522 lung; 100% with A549/ATCC NSCLC; 87.4% in the test with 786-0 renal; 104% in the test with COLO 205 colon; 119% with DU-145 prostate; 82.5% in the test on K-562 leukemia. For the same compound, the growth in the test on MALME-3M melanoma was 89.8%; with MDA-MB-231 breast it was 86.4%; in the test on RXF 393 renal, 90.9%; with SF-268 CNS, 78%; in the test with SF-295 CNS it was 88.9%; in the test on SF-539 CNS, 72.3%. For the same compound, the values for the growth with UACC-257 melanoma and in the test with M14 melanoma were 108% and 90.5%, respectively.
Take `COc1ccc(C2=C/C(=C\c3ccccc3O)C(=O)N2Cc2ccccc2)cc1`: the growth with NCI-H23 lung is 85.9%; in the test with NCI-H226 lung, 94.9%; with NCI-H322M lung, 77.8%; with HOP-62 NSCLC, 89.7%; in the test with NCI-H460 lung, 90%; in the test on HOP-92 NSCLC, 64.6%. Besides, the growth was 51.3% in the test on NCI-H522 lung; 74% in the test with A549/ATCC NSCLC; 90% with 786-0 renal; 102% in the test with COLO 205 colon; 96.2% in the test on DU-145 prostate; 51.1% in the test on K-562 leukemia. The growth with MALME-3M melanoma is 63.4%; with MDA-MB-231 breast, 93.7%; with RXF 393 renal, 76.2%; with SF-268 CNS it was 86.5%; with SF-295 CNS it was 94%; in the test on SF-539 CNS it was 101%. Further, the growth with UACC-257 melanoma was 71.7%; with M14 melanoma it was 50.5%.
For `N/C(=N\c1nc2ccccc2s1)NC(=O)Nc1ccccc1`, the growth in the test on NCI-H23 lung is 54.7%; in the test with NCI-H226 lung, 87.8%; in the test with NCI-H322M lung it was 74.3%; with HOP-62 NSCLC it was 30%; in the test on NCI-H460 lung, 14.4%; in the test on HOP-92 NSCLC, 53.2%. In addition, the growth is -13.2% (active) in the test on NCI-H522 lung; 39% in the test on A549/ATCC NSCLC; 52.3% in the test on 786-0 renal; 28.3% with COLO 205 colon; 58.1% in the test with DU-145 prostate; 10.8% with K-562 leukemia. In addition, the growth is 58.1% in the test with MALME-3M melanoma; 31.6% with MDA-MB-231 breast; 62.1% in the test on RXF 393 renal; 57.5% with SF-268 CNS; 39% in the test with SF-295 CNS; 26.9% with SF-539 CNS. Besides, the figures for the growth in the test on UACC-257 melanoma and in the test with M14 melanoma were 59% and 7.51% (active), respectively.

(Values after PubChem BioAssay (NCI).)
